The values that follow come from PubChem BioAssay.

Where “and” joins values, the source holds several entries; their conditions need not be identical. Equal entries are not always repeated. For some assays here: Entries with a potency or affinity are not part of this list. Calls of active or inactive are those of the source. Rule as the data show it, unless noted: active = parasite load remaining mostly below about 12% (no sharp cut-off); inactive = mostly above about 10%.

Test [1] is described as follows: blockers of polyQ-driven CASP3 activation – cell-based (AID 1583). As to conditions: polyglutamine-induced caspase-3 activation, cell assay; stronger effect = higher value;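 tested at 10 µM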.
The nature of test [2]: yeast 75Q aggregation reduction – 75Q-TubU reporter (AID 1593). As to conditions: Yeast 75Q polyglutamine aggregation reporter.
Test [3] is described as follows: restoration of touch response, mutant HTT neurons – whole organism, C. elegans mechanosensory neurons, N-terminal huntingtin (AID 1599). As to conditions: C. elegans polyQ-huntingtin mechanosensory neurons, stronger effect = higher value.
The nature of test [4]: blockers of cytochrome c efflux from mitochondria – biochemical, purified mitochondria (AID 1603).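 Also: mouse liver mitochondria challenged with calcium chloride; signal normalized to the plate average as 100%.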 The conditions noted are these: stronger effect = lower value.
Test [5] in a line: polyglutamine aggregate formation blockers (AID 1604). As to conditions: polyglutamine-induced protein aggregation inhibition assay; stronger effect = higher value; tested at 2.5 µM.
The nature of test [6]: glutamate transport activators, MN-1 cells, MN-1 cell line (AID 1612).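 Also: tested at 1 µM final; 0% = mean of DMSO vehicle wells on each plate; positive means more glutamate uptake than control and negative means less.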 The conditions noted are these: MN-1 motor neuron cells, stronger effect = higher value.
Test [7] in a line: GFP-Q80 aggregate reduction, neuronal-like cells, cell-based, NGF-treated PC12, GFPQ80 (AID 1614).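 Also: lower means fewer inclusions and 0 means no inclusions at all.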 As to conditions: PC12 NGF-treated GFP-polyQ80 inclusion reduction.
A short description of test [8]: 75Q-TubH aggregate inhibition, S. cerevisiae, yeast (AID 1616). As to conditions: S. cerevisiae 75Q-TubH polyglutamine aggregation suppression; stronger effect = higher value.
Test [9] can be described thus: P. berghei load reduction in hepatocytes – cell-based, HepG2, luciferase luminescence, HepG2 viability, primary screen (AID 624349).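 Also: 100% = mean of DMSO negative control wells on the same plate.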 As to conditions: P. berghei liver stage in HepG2, luciferase luminescence, concentration not given here; parasite load remaining: stronger effect = lower value; viability: measured here: HepG2 viability without parasites.
Test [10] can be described thus: EMT-state selective cytotoxicity in co-culture – imaging, PC-3E GFP, TEM4-18 mCherry, primary screen (AID 1345086;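 active = compounds killing one labelled cell type while sparing the other, by normalised counts and ratio limits, not self-fluorescent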;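 as to all read-outs here: cells exposed to compound for 72 h before imaging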;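 as to red/green cell ratio (normalised): normalised mesenchymal count divided by normalised epithelial count so high means epithelial killing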). As to conditions: PC-3E GFP / TEM4-18 mCherry co-culture, imaging cell counts, at 1 µM; for red/green cell ratio (normalised): actives lie on both sides, counts scaled to control wells, 1 = unselective.
Test [11] can be described thus: blockers of cellular phospholipid synthesis – cell-based, LOPAC library, screen 4, primary screen (AID 1347384; call rule not given here). The conditions noted are these: animal cells, phospholipid biosynthesis inhibition screen; at 10 µM.
In test [12] the target is Mitogen-activated protein kinase 7 (Homo sapiens) (UniProt Q13164). In words: Gal4-ERK5 driven luciferase induction – cell-based, HTS, primary screen (AID 1508626;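 active = luciferase signal above three times the same-plate solvent-only control wells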;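 also: luciferase driven by Gal4-ERK5 fusion binding five Gal4 sites before minimal TATA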). The conditions noted are these: HeLa Gal4-ERK5 transactivation, 18 h, at 5 µM, stronger effect = higher value.
Mitogen-activated protein kinase 7 (Homo sapiens), sequence (Q13164 whole entry, looked up, the tested form may be a part): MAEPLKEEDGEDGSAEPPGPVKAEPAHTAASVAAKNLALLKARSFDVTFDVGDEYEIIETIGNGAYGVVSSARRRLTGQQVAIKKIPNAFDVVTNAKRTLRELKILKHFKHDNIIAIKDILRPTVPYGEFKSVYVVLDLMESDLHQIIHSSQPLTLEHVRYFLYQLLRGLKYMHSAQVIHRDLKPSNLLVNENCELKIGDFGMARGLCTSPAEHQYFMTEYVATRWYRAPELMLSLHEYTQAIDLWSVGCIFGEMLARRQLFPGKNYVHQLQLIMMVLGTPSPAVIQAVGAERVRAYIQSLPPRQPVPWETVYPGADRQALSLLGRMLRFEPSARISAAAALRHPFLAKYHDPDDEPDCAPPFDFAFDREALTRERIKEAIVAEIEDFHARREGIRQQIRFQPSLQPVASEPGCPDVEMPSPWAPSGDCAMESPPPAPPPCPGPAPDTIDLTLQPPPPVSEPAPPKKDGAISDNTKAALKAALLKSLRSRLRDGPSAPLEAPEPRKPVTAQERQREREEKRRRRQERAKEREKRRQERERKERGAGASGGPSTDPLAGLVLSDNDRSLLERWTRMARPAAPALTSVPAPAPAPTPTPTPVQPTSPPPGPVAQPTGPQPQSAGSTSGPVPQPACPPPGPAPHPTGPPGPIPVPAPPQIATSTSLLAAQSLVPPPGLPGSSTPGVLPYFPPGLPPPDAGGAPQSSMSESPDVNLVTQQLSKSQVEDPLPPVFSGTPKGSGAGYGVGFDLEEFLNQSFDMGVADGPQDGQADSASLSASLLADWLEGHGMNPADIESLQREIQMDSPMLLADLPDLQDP
Test [13] addresses NAD(+) hydrolase SARM1 (Homo sapiens) (UniProt Q6SZW1). In words: blocking NAD cleavage by SARM1 SAM-TIR – cell lysate, NAD-Glo luminescence (AID 1508614;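 active = compound whose remaining NAD level is above about 45 nM, limit read from the data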;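 also: higher remaining NAD means stronger inhibition of SARM1 NADase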). The conditions noted are these: SAM-TIR HEK293T lysate NADase, at 1 µM, stronger effect = higher value.
Test [14] can be described thus: viability loss with induced miR-34 in A549 – imaging, A549 dox-inducible miR-34, nuclei and caspase counts, primary screen (AID 1347080;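 active = compounds whose cell count with miR-34 switched on is under 0.7 times the count with it off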). The conditions noted are these: A549 miR-34 inducible, Hoechst nuclei count, 48 h.
Where [15] appears, read: measured here: epithelial PC-3E GFP cell survival.
Where [16] appears, read: measured here: mesenchymal TEM4-18 mCherry cell survival.
[17] abbreviates: stronger effect = lower value, cell number ratio, induced over uninduced.
The mark [18] stands for this setting: measured here: relative caspase fold change +Dox/-Dox.
[19] abbreviates: measured here: total cells with miR-34 induction, stronger effect = lower value.
Setting [20] is: measured here: total cells without miR-34 induction.

NAD(+) hydrolase SARM1 (Homo sapiens), sequence (Q6SZW1 whole entry, looked up): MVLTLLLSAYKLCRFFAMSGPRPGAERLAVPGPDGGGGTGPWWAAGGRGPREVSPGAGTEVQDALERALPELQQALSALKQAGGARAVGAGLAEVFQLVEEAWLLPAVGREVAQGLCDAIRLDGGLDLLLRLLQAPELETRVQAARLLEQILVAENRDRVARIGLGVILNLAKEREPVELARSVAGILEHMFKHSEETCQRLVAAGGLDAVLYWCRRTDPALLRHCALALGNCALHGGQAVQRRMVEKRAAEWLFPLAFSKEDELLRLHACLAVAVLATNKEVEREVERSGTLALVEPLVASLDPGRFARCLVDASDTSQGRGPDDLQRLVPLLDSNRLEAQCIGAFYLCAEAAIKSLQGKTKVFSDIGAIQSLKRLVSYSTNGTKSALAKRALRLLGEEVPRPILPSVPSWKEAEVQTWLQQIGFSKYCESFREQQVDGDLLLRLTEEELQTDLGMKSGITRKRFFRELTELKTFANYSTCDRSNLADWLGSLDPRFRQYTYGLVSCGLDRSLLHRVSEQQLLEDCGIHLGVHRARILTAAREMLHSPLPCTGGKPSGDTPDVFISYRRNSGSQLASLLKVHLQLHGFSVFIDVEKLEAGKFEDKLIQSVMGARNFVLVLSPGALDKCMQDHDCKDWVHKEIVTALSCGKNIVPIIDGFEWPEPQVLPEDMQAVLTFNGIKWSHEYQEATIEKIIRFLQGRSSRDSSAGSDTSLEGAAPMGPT

What is called inhibition is the drop in the measured response relative to a control, in per cent. As usually defined, the viability is a read-out of living cells in per cent, often relative to untreated cells. For `CC1OC1P(=O)(O)O` (centres undefined), the inhibition in test [1] was -3.29%. Also, the score in [2] was determined as 1.42. The compound also came in with a rescue above control in test [3] of 16.3. Further, the cytochrome c release ratio in test [4] is 6.79. The same compound registered an inhibition of aggregation in test [5] of 83.9%. In test [6], the glutamate uptake change was -1.38%. This compound had an inclusion score in [7] of 2. Further, the aggregation suppression score in test [8] was 1.43. For the same compound, the parasite load remaining in [9] is 59.9% (inactive) and 33.6% (inactive). Also, the viability in test [9] was 74.5% and 90.1%. In addition, the red/green cell ratio (normalised) in test [10] was 1.09 (inactive). The normalised cell number in [10] (setting [15]) was found to be 1.06; in test [10] (setting [16]) it was 1.16. In addition, the outcome in test [11] was inactive.

Consider `CC(C)=CCC/C(C)=C/COc1ccc2ccc(=O)oc2c1`, for which the red/green cell ratio (normalised) in test [10] was 1.07 (inactive). For the same compound, the results for the normalised cell number in test [10] (setting [15]) and in test [10] (setting [16]) were 0.93 and 0.99, respectively. Moreover, the call in test [11] was inactive. Also, in [12], the luciferase signal was 76 AU (inactive).

For `CC(C)(C)NC[C@H](O)COc1ccccc1C1CCCC1`, in test [10], the red/green cell ratio (normalised) is 1.04 (inactive). Further, the figures for the normalised cell number in test [10] (setting [15]) and in test [10] (setting [16]) were 1.13 and 1.17, respectively. In addition, in test [13], the remaining NAD is 10 nM (inactive).

Turning to `NC[C@H]1O[C@H](OC2[C@@H](N)C[C@@H](N)[C@H](O[C@H]3O[C@H](CO)[C@@H](O)[C@H](N)[C@H]3O)[C@H]2O)[C@H](O)[C@@H](O)[C@@H]1O` (some centres undefined), in test [9], the parasite load remaining was 92.2% (inactive) and 70.3% (inactive). Further, in test [9], the viability is 72.7% and 101%. The red/green cell ratio (normalised) in [10] was 1.25 (inactive). Also, the normalised cell number in test [10] (setting [15]) came out at 0.64; in [10] (setting [16]), 0.8. In addition, the fold change in test [14] (setting [17]) is 0.877 (inactive); in test [14] (setting [18]), 2. Further, the figures for the cell count in [14] (setting [19]) and in test [14] (setting [20]) were 11500 and 13200, respectively.

Turning to `CCOC(=O)C(C)(N)Cc1ccc(O)c(O)c1` (centres undefined), the parasite load remaining in test [9] is 15% (inactive). Besides, the viability in test [9] amounted to 103%. For the same compound, the red/green cell ratio (normalised) in test [10] is 1.25 (inactive). The normalised cell number in test [10] (setting [15]) was 0.9; in [10] (setting [16]), 1.12. Further, the fold change in test [14] (setting [17]) is 0.926 (inactive); in [14] (setting [18]), 3.34. The cell count in [14] (setting [19]) stood at 12200; in [14] (setting [20]) it was 13200.

As to `CC(=O)OC1CCC2C3CCc4cc(O)ccc4C3CCC12C` (centres undefined), the parasite load remaining in test [9] was 37.6% (inactive) and 33.6% (inactive). Moreover, the viability in test [9] is 66.8% and 98%. Moreover, the red/green cell ratio (normalised) in test [10] was 0.88 (inactive). For the same compound, the normalised cell number was 1.2 in [10] (setting [15]) and 1.05 in test [10] (setting [16]). The fold change was 0.907 (inactive) in test [14] (setting [17]) and 3.29 in test [14] (setting [18]). The cell count came to 8630 in test [14] (setting [19]) and 9520 in test [14] (setting [20]).

Take `NC(Cc1c[nH]c2ccccc12)C(=O)O` (centres undefined): the parasite load remaining in test [9] was 149% (inactive) and 37.9% (inactive). Also, the viability in [9] was 72.8% and 89.5%. For the same compound, the red/green cell ratio (normalised) in [10] was 1.24 (inactive). Further, the figures for the normalised cell number in test [10] (setting [15]) and in test [10] (setting [16]) were 0.98 and 1.22, respectively. In addition, the fold change is 0.933 (inactive) in test [14] (setting [17]) and 2.24 in [14] (setting [18]). The cell count in [14] (setting [19]) is 11800; in test [14] (setting [20]), 12700.
